Compound activity deposited in PubChem BioAssay by National Center for Advancing Translational Sciences (NCATS).
Shown are actives, neighbours in structure and some others; about 1.1% of the full set was active somewhere.
RXFP1 antag: blocks the human relaxin receptor RXFP1; activity change, negative = inhibition, % at 57.5 µM; hit rate 0.59% among 350,000; HEK293-RXFP1, relaxin-stimulated cAMP HTRF, 30 min; hits give low values;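 active means activity change of -60% or lower, but not beyond a set lower limit; inconclusive means change between -60% and -40%, or beyond the set limit; inactive means change above -40%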; further: on the % scale 0 is the no-effect control and ±100 the full control effect
gsp antagonist: gsp mutant antagonism | gsp-mutant cells, cAMP HTRF, 30 min | Potency, µM (top dose mostly 76.9 µM), for the others: at the highest dose activity change, negative = inhibition, usual class: inhibitors | hit rate 0.4% among 340,000; calls by dose curve; cell line not stated here;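 further: intracellular cAMP measured with PDE inhibitor Ro 20-1724 present during compound exposure; potency means the concentration at half of the fitted maximal effect; on the % scale 0 is the no-effect control and ±100 the full control effect; nearly all actives have a fitted effect of over 65% in size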
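Cells, 2000/well, grown 16–24 h in DMEM 10% FBS with 0.5 mg/ml G418, then compounds plus […] (300 uM addition stock), 30 min at 37C. cAMP read by HTRF (cAMP-d2 and anti-cAMP antibody-K in lysis buffer) after 30 min RT.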
Tb PFK inh: blocks T. brucei phosphofructokinase; T. brucei PFK, ADP-Glo luminescence; Potency, µM (titrated, usually from 57.5 µM), inactives show top-dose activity, negative = inhibition, most hits filed as inhibitors; hit rate 0.17% among 330,000; AID 485367;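 further: potency means the concentration at half of the fitted maximal effect; 0% = uninhibited 1x PFK enzyme wells and -100% = no-enzyme wells; nearly all actives have a fitted effect of over 60% in size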
Target sequence (O15648 whole entry, looked up): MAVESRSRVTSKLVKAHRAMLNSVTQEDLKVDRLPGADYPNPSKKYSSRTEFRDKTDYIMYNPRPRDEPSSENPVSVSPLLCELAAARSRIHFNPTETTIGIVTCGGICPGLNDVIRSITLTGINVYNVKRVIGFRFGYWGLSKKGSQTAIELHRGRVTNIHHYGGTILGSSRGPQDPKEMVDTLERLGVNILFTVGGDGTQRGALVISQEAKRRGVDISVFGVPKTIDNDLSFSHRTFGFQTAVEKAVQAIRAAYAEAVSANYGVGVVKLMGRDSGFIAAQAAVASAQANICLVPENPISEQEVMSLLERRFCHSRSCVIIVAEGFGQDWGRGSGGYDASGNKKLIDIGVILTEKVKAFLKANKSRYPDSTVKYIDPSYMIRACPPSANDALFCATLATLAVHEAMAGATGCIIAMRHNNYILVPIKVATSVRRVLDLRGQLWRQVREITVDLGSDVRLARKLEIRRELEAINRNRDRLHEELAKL
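In TEA buffer at pH 8.0 with 5 mM MgCl2, enzyme (1.25 nM) converted F6P (0.5 mM) and ATP (0.1 mM) for 45 min at room temperature. ADP product was read by luciferase luminescence.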
gsp agonist: activates gsp, the McCune-Albright syndrome mutation. gsp mutant cells, cAMP HTRF, 30 min. hit rate 0.13% among 340,000. Potency, µM (titrated, usually from 76.9 µM), inactives show at the top dose activation (cAMP increase), hits mostly activators. AID 624287; active means well fitted activation curve with a large enough effect; inconclusive means small, poorly fitted or top-dose-only effect, or another doubt; inactive means no such curve, though single readings can be large or run the other way; cell line not stated here;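 further: phosphodiesterase inhibitor Ro 20-1724 added with compounds to block cAMP breakdown; potency means the concentration at half of the fitted maximal effect; nearly all actives have a fitted effect of over 60% in size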
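Cells in DMEM/10% FBS with G418 were pretreated with compounds in DMSO plus […] (300 uM stock) for 30 min at 37C. cAMP was measured by HTRF (cAMP-d2 plus anti-cAMP antibody-K) after 30 min at room temperature.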
RXFP1 agonist: activates the human relaxin receptor RXFP1; Q9HBX9; HEK293T-RXFP1 cAMP TR-FRET, 30 min; response scale: percent of porcine relaxin response, buffer zero; Potency, µM (highest dose often 57.5 µM), for inactives: at the top dose activation, hits mostly activators; hit rate 0.3% among 370,000; AID 2676; further: potency means the concentration at half of the fitted maximal effect; on the % scale 0 is the no-effect control and ±100 the full control effect; nearly all actives have a fitted effect of over 60% in size
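cAMP rise read by TR-FRET after 30 min, 37C compound exposure (up to 58 uM) in RXFP1-transfected HEK293 cells with Ro 20174 present. EC50 from Hill-equation fits, with 29 nM porcine relaxin as 100% and buffer as basal.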
p53 reactivator: re-activators of mutant p53; Potency, µM (top dose mostly 92.2 µM), without a hit: at the highest dose activity change, positive = activation, hits mostly activators; hit rate 0.063% among 320,000; H1299 p53-A138V BP100-luciferase reporter, luminescence, 24 h; AID 504706; further: potency means the concentration at half of the fitted maximal effect; % of control where 0% means no effect; nearly all actives have a fitted effect of over 45% in size
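p53-null H1299 cells stably carrying temperature-sensitive p53-A138V and a BP100-luciferase reporter were pinned with compounds (4-point, 1:5 series) and held 24 hrs at 37 deg C. Luminescence was read 10 min after detection reagent.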
Starred values were filed as active, the others as inactive; ? = inconclusive; · = not tested or not shown; + = active, no number; [ ] = another dose, or the depositor's remark. Unless noted, the call rests on the fitted dose curve; in most records, active means well fitted curve in the direction sought with a large enough effect; inconclusive means small, poorly fitted or top-dose-only effect, or another doubt; inactive means no such curve, though single readings can be large; an effect the other way counts as inactive or inconclusive.

SMILES | RXFP1 antag | gsp antagonist | Tb PFK inh | gsp agonist | RXFP1 agonist | p53 reactivator
Cc1ccc(N2CCN(C(=O)c3cnc(N4CCCCC4)c4ccccc34)CC2)c(C)c1 | -70* | · | · | · | 2% | ·
CC1(C)CC(=O)C2=C(C1)N1C(=C(C#N)C2c2ccc(Cl)cc2)N=C(N)c2ccccc21 (stereo unspecified) | ? | 35µM* | -1% | -1% | 1% | -16%
COc1ccc2[nH]c3c(N4CCN(Cc5ccc6c(c5)OCO6)CC4)ncnc3c2c1 | -17 | 40µM* | -2% | 11% | 2% | -16%
Cc1ccc(Cl)cc1N1CCN(C(=O)C2CCN(S(C)(=O)=O)CC2)CC1 | -5 | -14% | 1% | -1% | -3% | 5%
CSc1cccc(NC(=O)C2CCN(S(=O)(=O)c3cnc[nH]3)CC2)c1 | -63* | 10% | 0% | -6% | 3% | 1%
C=CCN(c1ccccc1)S(=O)(=O)c1ccc2c(c1)oc(=O)n2C | -77* | 2% | -3% | -112% | 1% | 8%
Cn1c2ccccc2c2cc(/C=N/NC(=O)c3ccc(O)cc3O)ccc21 | -3 | ? | 3% | 20% | 3% | -11%
COC(=O)c1sccc1NC(=O)CN(C)NS(=O)(=O)c1ccc(F)cc1 | 20 | 50µM* | 0% | -1% | 2% | 5%
CN(C)c1ccc(CNC(=O)Cn2c(-c3cccs3)cc3cc(Cl)ccc32)cc1 | -9 | · | · | · | 7% | ·
CCC1/C(=N\O)CC(c2ccco2)NC1c1ccco1 (stereo unspecified) | 10 | ? | 5% | -33% | 0% | 0%
Cc1cccc([C@@H](NC(=O)OC(C)(C)C)C(=O)OC(C)(C)C)c1 | · | 9% | -1% | ? | 1% | -4%
Cc1ccc(C)c(OCCC(=O)NCCc2ccc(S(N)(=O)=O)cc2)c1 | -14 | 2% | -2% | -1%[15.4 µM] | -4% | -2%
CSc1ccc(/C=C/C(=O)c2ccc(O)cc2)cc1 | -10 | -9% | -5% | -15%[15.4 µM] | -1% | ?
Clc1ccccc1/C=C/C=N/Nc1nc(N2CCOCC2)nc(N2CCOCC2)n1 | -23 | 13µM* | -1% | -7%[15.4 µM] | -1% | -4%
Cc1ccccc1N1CCN(Cc2ccc(Br)o2)CC1 | -65* | 4% | 3% | 10%[15.4 µM] | 1% | ·
Cc1nn(CCCC(=O)NCc2ccccc2)c(=O)c2nccn12 | 20 | 9% | -3% | ? | 28µM* | 7%
O=CN/C=C/c1cc(O)ccc1O | · | -24% | 30µM* | · | 0% | -10%
CN1CCN(c2ccccc2NC(=O)c2ccc(OCc3ccccc3)cc2)CC1 | -15 | 11% | -8% | 3% | 9% | ?
O=C(/C=C/c1ccc(O)c(O)c1)c1ccccc1O | -14 | -8% | 2% | -3%[15.4 µM] | 5% | ?
C(=C\c1ccccc1)/C=N/Nc1nc2ccccc2[nH]1 | -12 | -3% | 7% | -7% | -1% | 8.9µM*
Cc1ccc(C(=O)NCC(=O)OCCOc2cccc(Cl)c2)cc1 | -5 | 5% | -8% | 1%[15.4 µM] | 0% | -4%
CCOC(=O)N1CCN(C(=O)c2cc3cc(F)ccc3[nH]2)CC1 | -1 | 5% | 5% | -7%[15.4 µM] | 1% | 7%
CC1CCCC(NC(=O)c2n[nH]c(=O)c3ccccc23)C1C (stereo unspecified) | -19 | -3% | -4% | -13% | 8% | 26%
CC(=O)Nc1cc(C(=O)OCC(=O)c2ccc(C)cc2)ccc1C | -13 | -12% | 1% | 12% | 2% | 28µM*
CC(C)Cc1ccc(C(C)CC2=CCC(CN(C)C)C2=O)cc1 (stereo unspecified) | -83* | -7% | · | 10% | · | ·
SMILES | RXFP1 antag | gsp antagonist | Tb PFK inh | gsp agonist | RXFP1 agonist | p53 reactivator
Cc1nc2c(C(=O)NC(C)c3ccccc3)cnn2c(C)c1Cc1ccccc1 (stereo unspecified) | -85* | · | · | · | -2% | ·
CCOc1ncccc1C(=O)OCC(=O)N1CCN(S(=O)(=O)c2ccc(Cl)cc2)CC1 | -11 | -24% | 3% | 7.9µM* | 2% | -4%
CCC(Oc1ccccc1)C(=O)Nc1ccc(OCc2cc(=O)n3ccccc3n2)cc1 (stereo unspecified) | 12 | · | · | · | 27% | ·
Cc1nc2ccc(NC(=O)c3cnc(Cl)c(Cl)c3)cc2s1 | -11 | 8.9µM* | -11% | 15%[15.4 µM] | 11% | 21%
CN(c1ccccc1)c1nc(N)c([N+](=O)[O-])c(NC2CCCCC2)n1 | -16 | 50µM* | 1% | -54% | 0% | -2%
Cn1c(-c2ccc([N+](=O)[O-])cc2)nc2ccccc21 | 12 | 13% | 0% | 2.2µM* | ? | 18%
O=C(NCc1cccnc1)C1CCCN(S(=O)(=O)c2cccc3nsnc23)C1 (stereo unspecified) | · | -2% | 2% | 26% | 7% | -5%
CCOC(=O)c1ccc(NC(=O)CCc2nc(-c3ccccc3)no2)cc1 | -17 | 40µM* | 0% | -19% | -1% | 0%
O=C(Nc1ccc(Cl)c(Cl)c1)Nc1nnc(-c2ccncc2)s1 | -13 | 7% | -2% | -4%[15.4 µM] | 5% | -4%
CCCCNC(=O)[C@@](CC)(ONc1ccccc1C(F)(F)F)c1cccc2ccccc12 | · | 1% | -18% | 29% | 1% | ?
Cc1ccc(C)n1CCN1CCN(C(=O)CSc2nc3ccccc3nc2N2CCOCC2)CC1 | 0 | 5%[15.4 µM] | 2% | 33% | 2% | 22%
Cn1sc(NC(=O)c2ccccc2Cl)nc1=O | -5 | ? | 1% | -33% | -3% | 7%
COc1ccc(S(=O)(=O)NCCc2c[nH]c3ccc(C)cc23)cc1 | -8 | 32µM* | 3% | ? | 1% | ·
COc1ccccc1C(=O)Nc1ccccc1SC(=O)c1ccccc1OC | -8 | 34% | ? | ? | 2% | 13µM*
Cc1cc(C)c(NC(=O)Cn2c(=O)n(Cc3ccccc3)c(=O)c3c(C)c(C(=O)N(C)C)sc32)c(C)c1 | 3 | · | · | · | 0% | ·
COc1ccc(C(CC(=O)N2CCN(C)CC2)NC(=O)C(F)(F)F)cc1 (stereo unspecified) | 6 | 12% | 4% | ? | 0% | -2%
COc1ccc(NC(=O)c2nnn(CC(=O)Nc3ccccc3OC)c2N)c(OC)c1 | -102* | 9% | -1% | -10% | 6% | 0%
CC(C)(C)c1ccc(Cn2cnc(-c3ccc([N+](=O)[O-])cc3)c2)cc1 | · | -7% | 5% | -12% | 0% | 28µM*
CC(C)S(=O)(=O)c1csc(C(=O)Nc2ccc(F)cc2)c1N | -6 | + | -5% | -6%[15.4 µM] | 3% | 14%
Cc1ccc(/C=N/NC(=O)C(C)Oc2ccccc2[N+](=O)[O-])s1 (stereo unspecified) | · | 11µM* | 0% | -9% | 3% | 8%
